Experimental findings from the supplement of paper PMC10681739 are described below.

One assay concerns the target T1, ETS1 (UniProt P14921).
T1 sequence: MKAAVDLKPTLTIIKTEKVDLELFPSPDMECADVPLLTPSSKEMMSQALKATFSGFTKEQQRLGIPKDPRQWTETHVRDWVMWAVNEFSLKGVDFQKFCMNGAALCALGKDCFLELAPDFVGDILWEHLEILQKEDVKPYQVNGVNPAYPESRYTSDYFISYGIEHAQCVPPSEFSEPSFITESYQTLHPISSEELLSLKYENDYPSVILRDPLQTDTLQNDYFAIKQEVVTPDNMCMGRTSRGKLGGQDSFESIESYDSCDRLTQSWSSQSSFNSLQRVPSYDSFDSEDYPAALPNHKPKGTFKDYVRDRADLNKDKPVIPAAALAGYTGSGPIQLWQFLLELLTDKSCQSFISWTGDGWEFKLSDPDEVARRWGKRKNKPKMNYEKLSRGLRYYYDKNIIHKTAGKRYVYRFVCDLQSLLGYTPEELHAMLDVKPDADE
Briefly: ETS1 binding intensity (PBM fluorescence), ETS1 alone (arbitrary fluorescence units); higher = stronger binding. To be noted: ETS1 concentration 1 nM; RUNX1 concentration 0 nM.

The target of assay [1] is RUNX1 (UniProt Q01196). Briefly: RUNX1 binding intensity (PBM fluorescence), RUNX1 alone (arbitrary fluorescence units); higher = stronger binding. As to conditions: RUNX1 concentration 2 nM; ETS1 concentration 0 nM. The method, then: (§1)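 Cooperative gcPBM on 36-bp genomic probes with neighbouring ETS1 and RUNX1 sites. Recombinant human RUNX1 (2 nM) was incubated alone or with ETS1 (25 nM) and detected with anti-RUNX1 antibody plus Alexa488 secondary. Values are medians over 4 replicate spots; the RUNX1+ETS1 data were normalised to the RUNX1-only data. The probes sit in constant array flanks that are not printed.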

The target of assay [2] is RUNX1 (UniProt Q01196). Kind of assay: RUNX1 binding intensity (PBM fluorescence) in presence of ETS1, normalised to RUNX1-only experiment (arbitrary fluorescence units); higher = stronger binding. To be noted: RUNX1 concentration 2 nM; ETS1 concentration 25 nM. As to the method:
as §1
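For RUNX1 binding intensity (PBM fluorescence) in presence of ETS1, normalised to RUNX1-only experiment in this document: Full-length recombinant human ETS1 or RUNX1 bound to double-stranded 36-bp genomic probes on microarrays, detected by protein-specific primary antibody and Alexa488 secondary, spot fluorescence as median of four replicate spots.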
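For RUNX1 binding intensity (PBM fluorescence), RUNX1 alone in this document: Full-length recombinant human RUNX1 bound to double-stranded 36-bp genomic probes on a high-density microarray, scored as Alexa488 fluorescence per spot via anti-RUNX1 antibody, median of four replicate spots.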

Chain of RUNX1 (Q01196 whole entry): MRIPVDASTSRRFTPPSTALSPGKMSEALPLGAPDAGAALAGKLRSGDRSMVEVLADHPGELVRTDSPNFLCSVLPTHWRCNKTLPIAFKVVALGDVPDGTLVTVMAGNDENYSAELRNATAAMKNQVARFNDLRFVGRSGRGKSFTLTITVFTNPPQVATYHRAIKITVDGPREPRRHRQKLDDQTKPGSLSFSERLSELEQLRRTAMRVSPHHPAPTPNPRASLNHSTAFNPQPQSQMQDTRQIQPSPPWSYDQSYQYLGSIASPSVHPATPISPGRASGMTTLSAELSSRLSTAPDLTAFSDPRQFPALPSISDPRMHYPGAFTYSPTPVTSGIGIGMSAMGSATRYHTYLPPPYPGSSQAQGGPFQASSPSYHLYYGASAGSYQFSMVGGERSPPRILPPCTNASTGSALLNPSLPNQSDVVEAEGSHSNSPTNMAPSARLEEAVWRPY

Turning to TCTCTATGGTTTCCGTTGGGTGTGTGGTTTTTTTGT, the ETS1 binding intensity in the assay with ETS1 is 579. The RUNX1 binding intensity in the assay with RUNX1 [1] stood at 1130; with RUNX1 [2], 2050.

Sequence CTGGGGATGTGTGACACTCAGAGAAACCACAAGGTG had an ETS1 binding intensity with ETS1 of 495. Also, the RUNX1 binding intensity with RUNX1 [1] was determined as 1010; in the assay with RUNX1 [2], 1140.

Consider TAGGCTGAAGACTTCCGCCCCGCAGAGGACTTGCCT, for which, in the assay with ETS1, the ETS1 binding intensity came out at 1040. Moreover, the RUNX1 binding intensity in the assay with RUNX1 [1] was determined as 839; with RUNX1 [2], 1170.

As for ACCTGTAGGCGGAAGTCTGTGGCTTTATTTACACAG, the ETS1 binding intensity in the assay with ETS1 came out at 2340. The figures for the RUNX1 binding intensity with RUNX1 [1] and with RUNX1 [2] were 792 and 1730, respectively.

For ATGCCTTCTTCCAGAGGATGTGGTCGCTACTAGTGG, the ETS1 binding intensity with ETS1 was 1320. In addition, the RUNX1 binding intensity with RUNX1 [1] is 725; with RUNX1 [2], 868.

In turn, GGTGTGTTCTGGGGAGGAAGTGGGTTTTCAGGTTGT registered an ETS1 binding intensity with ETS1 of 3820. The results for the RUNX1 binding intensity in the assay with RUNX1 [1] and with RUNX1 [2] were 799 and 1120, respectively.

In the case of CATTTCAGTCCAGGATGTGGGTGCACACACCGCTTC, in the assay with ETS1, the ETS1 binding intensity is 1610. Further, the RUNX1 binding intensity in the assay with RUNX1 [1] was 798; with RUNX1 [2], 1430.

As for GTCCCCGTAACAGGATGTGGTGAGCTGTTATACCAC, the ETS1 binding intensity in the assay with ETS1 is 6710. The RUNX1 binding intensity came to 802 in the assay with RUNX1 [1] and 4520 in the assay with RUNX1 [2].

In the assay with ETS1, TCCCCACATCCTTTAAAACGATGAGATAACCACATG gave an ETS1 binding intensity of 398. Further, the RUNX1 binding intensity was determined as 1000 in the assay with RUNX1 [1] and 2960 in the assay with RUNX1 [2].

For the sequence AAGAAAAAGGGAGGATGTGGTTTAGCAAAAGCACTG, the ETS1 binding intensity in the assay with ETS1 came to 1420. For the same sequence, the RUNX1 binding intensity with RUNX1 [1] is 920; with RUNX1 [2], 2230.

Take CCACTGCTTCCGCCTTCTCTGCTGGCTGCGGGGAGC: the ETS1 binding intensity in the assay with ETS1 is 545. The RUNX1 binding intensity in the assay with RUNX1 [1] worked out at 904; with RUNX1 [2], 2210.

Turning to TTTATCATGAATGCAGGATGTGGGCAAACTCGCATC, in the assay with ETS1, the ETS1 binding intensity came out at 2340. Besides, the RUNX1 binding intensity in the assay with RUNX1 [1] amounted to 749; in the assay with RUNX1 [2], 1060.

Sequence AAACCAGAGGAAGTGGATTCCAACCACAAACCTCAC registered an ETS1 binding intensity in the assay with ETS1 of 750. The figures for the RUNX1 binding intensity with RUNX1 [1] and with RUNX1 [2] were 1080 and 2100, respectively.

AGCGCCACACTTCCGCTTTGCGGCAGTGTGCGCCCC gave an ETS1 binding intensity in the assay with ETS1 of 3490. Further, the RUNX1 binding intensity with RUNX1 [1] is 730; with RUNX1 [2], 1890.

In the assay with ETS1, GAGGAACCCAAAGTAGGATGTGGTTTTGCAATTGGA gave an ETS1 binding intensity of 757. The RUNX1 binding intensity with RUNX1 [1] was determined as 1020; with RUNX1 [2], 1770.
